# Data taken from PubChem BioAssay (NCATS).
# Results filed as inconclusive are left out. Active and inactive are the calls of the source. Calls come from the whole dose curve; as a rule, active = well fitted curve in the direction sought with a large enough effect; inconclusive = small, poorly fitted or top-dose-only effect, or another doubt; inactive = no such curve, though single readings can be large; an effect the other way counts as inactive or inconclusive.
# Legend:
# [1] = qHTS of pediatric cancer cell lines to identify multiple opportunities for drug repurposing: Primary screen for MG 63 (6-TG R) cells (AID 1347105); note: nearly all actives have a fitted effect of over 50% in size
# Method in brief: (§1)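 CRCs from 8- or 11-point titrations (lowest final 0.59 nM NPC, 0.78 nM MIPE). Cell viability: CellTiter-Glo after 48 h incubation, 15 min room-temperature development, luminescence imaging.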
# [2] = qHTS of pediatric cancer cell lines to identify multiple opportunities for drug repurposing: Primary screen for control Hh wild type fibroblast cells (AID 1347106); note: nearly all actives have a fitted effect of over 55% in size
# Method in brief: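 Viability after 48 h compound treatment at 37C, 500-1,000 cells/well, read as ATP luminescence with CellTiter-Glo. Primary screens used 11-point (MIPE, 0.78 nM-46 µM) or 8-point (NPC, 0.59 nM-46 µM) final concentrations; follow-up screens used 11-point dilutions.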
# [3] = qHTS of pediatric cancer cell lines to identify multiple opportunities for drug repurposing: Primary screen for Rh41 cells (AID 1347108); note: nearly all actives have a fitted effect of over 70% in size
# Method in brief: as §1
# [4] = qHTS of pediatric cancer cell lines to identify multiple opportunities for drug repurposing: Confirmatory screen for NB1643 cells (AID 1347109); note: nearly all actives have a fitted effect of over 45% in size
# Method in brief: (§2)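 Cells (500-1,000/well) rested 5 h, then received compounds for 48 h; metabolically active cells were measured by CellTiter-Glo luminescence. Final concentrations spanned up to 46 µM (MIPE, 11-point) or 0.59 nM-46 µM (NPC, 8-point) in primary screens, 11-point in follow-ups.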
# [5] = qHTS of pediatric cancer cell lines to identify multiple opportunities for drug repurposing: Confirmatory screen for A673 cells (AID 1347110);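 note: cells exposed to compound for 48 h before the viability read; nearly all actives have a fitted effect of over 65% in size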
# Method in brief: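 Viability was read as ATP luminescence (CellTiter-Glo) after 48 h of compound exposure at 37 C in A673 cells seeded at 500-1,000/well. Titrations reached 46 uM final, with 11 points in the confirmatory screen. Concentration-response curves were fitted directly.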
# [6] = qHTS of pediatric cancer cell lines to identify multiple opportunities for drug repurposing: Confirmatory screen for SK-N-MC cells (AID 1347111);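 note: cells exposed to compound for 48 h before the readout; nearly all actives have a fitted effect of over 70% in size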
# Method in brief: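 Seed 500-1,000 cells/well; rest 5 h at 37 degrees C. Pin-transfer compounds, 11-point titration. Incubate 48 h. Add CellTiter-Glo, 15 min RT, read luminescence.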
# [7] = qHTS of pediatric cancer cell lines to identify multiple opportunities for drug repurposing: Confirmatory screen for BT-12 cells (AID 1347112); note: nearly all actives have a fitted effect of over 55% in size
# Method in brief: as §2
# [8] = qHTS of pediatric cancer cell lines to identify multiple opportunities for drug repurposing: Confirmatory screen for LAN-5 cells (AID 1347113); note: nearly all actives have a fitted effect of over 65% in size
# Method in brief: as §2
# [9] = qHTS of pediatric cancer cell lines to identify multiple opportunities for drug repurposing: Primary screen for Rh30 cells (AID 1347107); note: nearly all actives have a fitted effect of over 75% in size
# Method in brief: as §2
# [10] = qHTS of pediatric cancer cell lines to identify multiple opportunities for drug repurposing: Confirmatory screen for DAOY cells (AID 1347114); note: nearly all actives have a fitted effect of over 65% in size
# Method in brief: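 Viability measured as metabolically active cells via CellTiter-Glo luminescence following 48 hours of compound exposure, 11-point dilutions in confirmatory testing. 500-1,000 cells/well plated 5 hours before dosing; controls were DMSO and 2.3 µM bortezomib.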
# Potency is the fitted concentration of half-maximal effect.
Compound,Potency [1],Potency [2],Potency [3],Potency [4],Potency [5],Potency [6],Potency [7],Potency [8],Potency [9],Potency [10]
COc1cc(=C2C=c3ccccc3=N2)[nH]c1=Cc1[nH]c(C)cc1C,11.8 µM (active),10.5 µM (active),5.9 µM (active),14.7 µM (active),2.19 µM (active),11.7 µM (active),26.1 µM (active),10.4 µM (active),,
CC(C)(C)c1cc(C(C)(C)C)c(NC(=O)c2c[nH]c3ccccc3c2=O)cc1O,inactive,inactive,,,,14.7 µM (active),,,inactive,18.5 µM (active)
O=C(O)C1(Cc2cccc(Nc3nccs3)n2)CCC(Oc2cccc(Cl)c2F)CC1 (centres undefined),18.7 µM (active),inactive,inactive,,,,,,,
CN(C)CC(C)(C)CNc1nn2c(-c3ccccc3)nnc2cc1C1CCC1,2.96 µM (active),inactive,,inactive,,20.8 µM (active),inactive,inactive,inactive,inactive
CCOC(=O)C1=C(C)NC2=C(C(=O)CC(C)(C)C2)C1c1ccc(-c2ccccc2)cc1 (centres undefined),14.8 µM (active),inactive,18.7 µM (active),,,,,,,
COc1cc2c(Oc3ccc(-c4cnc(Nc5ccc(F)cc5)n(C)c4=O)cc3F)ccnc2cc1OCCCN1CCOCC1,3.72 µM (active),23.5 µM (active),4.69 µM (active),11.7 µM (active),4.14 µM (active),2.93 µM (active),20.8 µM (active),7.37 µM (active),,11.7 µM (active)
Cc1ccc(-c2ncn(-c3ccc(Nc4nccc(-c5cccc(N6CCOCC6)c5)n4)cc3)n2)cn1,0.0935 µM (active),0.166 µM (active),0.132 µM (active),0.107 µM (active),0.17 µM (active),0.12 µM (active),0.214 µM (active),0.0955 µM (active),,0.24 µM (active)
COc1c(OCCCN2CCOCC2)ccc2c3n(c(=NC(=O)c4cnc(N)nc4)nc12)CCN3,0.0407 µM (active),inactive,0.102 µM (active),2.29 µM (active),1.02 µM (active),1.02 µM (active),inactive,0.644 µM (active),,inactive
COc1cccc2nc(-c3cccs3)nc(NN3C(=O)C=C(C)C3=O)c12,2.96 µM (active),inactive,2.35 µM (active),0.657 µM (active),5.22 µM (active),0.657 µM (active),10.4 µM (active),0.657 µM (active),,5.22 µM (active)
Cc1c(C)n(Cc2ccc(-c3ccccc3C(=O)O)cc2)c2ccc(C(=O)N[C@@H](C)c3ccc([N+](=O)[O-])cc3)cc12,18.7 µM (active),inactive,,inactive,,inactive,inactive,inactive,inactive,inactive
CC=C1NC(=O)[C@H]2CSSCCC=C[C@H](CC(=O)N[C@H](C(C)C)C(=O)N2)OC(=O)[C@H](C(C)C)NC1=O,0.0118 µM (active),0.0526 µM (active),0.0148 µM (active),inactive,inactive,11.7 µM (active),,inactive,,inactive
CC(C)=CCCC(C)=CCCC(C)=CCSc1ccccc1C(=O)O,3.72 µM (active),8.33 µM (active),4.69 µM (active),,,,,,,
c1nc2nc(Nc3ccc(N4CCOCC4)cc3)nc(NC3CCCCC3)c2[nH]1,11.8 µM (active),inactive,5.9 µM (active),,,,,,,
CCn1cc(-c2ccnc3[nH]c(-c4cccc(CN(C)C)c4)cc23)c(-c2ccc(NC(=O)N(C)C)cc2)n1,4.69 µM (active),20.9 µM (active),5.9 µM (active),3.69 µM (active),1.85 µM (active),0.0657 µM (active),,6.57 µM (active),,18.5 µM (active)
O=C(O)c1ccc2c(c1)nc(Nc1cccc(Cl)c1)c1ccncc12,3.72 µM (active),inactive,14.8 µM (active),,,,,,,
CC1(C)OC2=C(C(=O)c3ccccc3C2=O)[C@H](NCc2ccccc2)[C@H]1O,9.35 µM (active),23.5 µM (active),7.43 µM (active),7.37 µM (active),2.93 µM (active),5.22 µM (active),20.8 µM (active),7.37 µM (active),,8.27 µM (active)
CCN(CC)CCCCNc1ncc2cc(-c3cc(OC)cc(OC)c3)c(NC(=O)NC(C)(C)C)nc2n1,inactive,29.6 µM (active),11.8 µM (active),,,,,,,
Clc1cccc(-c2nnnn2Cc2cccnc2)c1Cl,inactive,inactive,inactive,,,,,,,
O=C(Nc1cc(C(F)(F)F)cc(C(F)(F)F)c1)c1cc(Cl)ccc1O,0.743 µM (active),inactive,2.35 µM (active),1.65 µM (active),3.29 µM (active),3.69 µM (active),3.69 µM (active),2.61 µM (active),,
Cc1cc(CN2CCN(c3c(Br)cnc4nc(-c5ccc(N6CCN(C)CC6)cc5)[nH]c34)CC2)no1,18.7 µM (active),inactive,5.9 µM (active),,,,,,,
CCC(=C(c1ccccc1)c1ccc(OCCN(C)C)cc1)c1ccccc1,inactive,inactive,,,,23.3 µM (active),,,inactive,

Compound,Potency [1],Potency [2],Potency [3],Potency [4],Potency [5],Potency [6],Potency [7],Potency [8],Potency [9],Potency [10]
C=CC(=O)N1CCC[C@@H](n2nc(-c3ccc(Oc4ccccc4)cc3)c3c(N)ncnc32)C1,23.5 µM (active),inactive,,,,5.85 µM (active),inactive,,11.8 µM (active),
CCN(CC)CCNC(=O)c1ccc2nc(-c3ccccc3)c(-c3ccc(CN4CCC(n5c(=O)[nH]c6ccccc65)CC4)cc3)nc2c1,7.43 µM (active),9.35 µM (active),10.5 µM (active),,,,,,,
CCc1cc2c(cc1N1CCC(N3CCOCC3)CC1)C(C)(C)c1[nH]c3cc(C#N)ccc3c1C2=O,inactive,inactive,inactive,,,,,,,
Cc1ccc(C(=O)Nc2cccc(C(F)(F)F)c2)cc1-c1ccc2nc(NCCN3CCOCC3)ncc2c1,14.8 µM (active),14.8 µM (active),14.8 µM (active),6.57 µM (active),13.1 µM (active),14.7 µM (active),,9.27 µM (active),,20.8 µM (active)
NC1(Cc2ccc(Cl)cc2)CCN(c2ncnc3[nH]ccc23)CC1,14.8 µM (active),inactive,3.32 µM (active),,,,,,,
C[C@H]1C[C@@H]2[C@@H]([C@@H](O)C[C@@]3(C)[C@H]2CC[C@]3(O)C(=O)CO)[C@@]2(C)C=CC(=O)C=C12,inactive,,inactive,,,,,,inactive,
CCc1c2c(nc3ccc(O)cc13)-c1cc3c(c(=O)n1C2)COC(=O)[C@]3(O)CC,0.0187 µM (active),,0.235 µM (active),,0.0657 µM (active),,2.61 µM (active),,0.132 µM (active),
CN(c1ncccc1CNc1nc(Nc2ccc3c(c2)CC(=O)N3)ncc1C(F)(F)F)S(C)(=O)=O,9.35 µM (active),20.9 µM (active),9.35 µM (active),,3.69 µM (active),,13.1 µM (active),4.65 µM (active),,6.57 µM (active)
Cc1c(Cn2c(C)nc3c(C(=O)O)cc(N4CCOCC4)cc32)cccc1C(F)(F)F,2.96 µM (active),inactive,7.43 µM (active),inactive,inactive,,inactive,,,
Cc1cnc(Nc2ccc(F)cc2Cl)nc1-c1c[nH]c(C(=O)N[C@H](CO)c2cccc(Cl)c2)c1,29.6 µM (active),inactive,18.7 µM (active),,0.827 µM (active),inactive,,inactive,,23.3 µM (active)
Cc1ccc(C(=O)Nc2ccc(CN3CCN(C)CC3)c(C(F)(F)F)c2)cc1C#Cc1cnc2cccnn12,7.43 µM (active),,9.35 µM (active),,4.65 µM (active),0.0033 µM (active),8.27 µM (active),,14.8 µM (active),8.27 µM (active)
Nc1ncnc2c1c(-c1cccc(OCc3ccccc3)c1)cn2C1CC(CN2CCCC2)C1 (centres undefined),18.7 µM (active),,1.87 µM (active),,,,,,,
COC(=O)Nc1ccc(-c2nc(N3CCOCC3)c3cnn(C4CCN(Cc5cccnc5)CC4)c3n2)cc1,0.235 µM (active),,0.132 µM (active),inactive,1.31 µM (active),1.04 µM (active),,,,
Nc1cc(C(F)(F)F)c(-c2cc(N3CCOCC3)nc(N3CCOCC3)n2)cn1,0.187 µM (active),,1.18 µM (active),,2.93 µM (active),5.22 µM (active),,,11.8 µM (active),
C1=CCOCc2cc(ccc2OCCN2CCCC2)Nc2nccc(n2)-c2cccc(c2)OCC1,11.8 µM (active),,5.9 µM (active),,,,,,14.8 µM (active),
NC(=O)c1c(OCc2c(F)cc(Br)cc2F)nsc1NC(=O)NCCCCN1CCCC1,5.9 µM (active),,18.7 µM (active),,,,,,,
CNC(=O)c1ccccc1Nc1nc(Nc2ccc(N3CCOCC3)cc2OC)ncc1Cl,0.935 µM (active),,0.935 µM (active),0.369 µM (active),1.04 µM (active),0.737 µM (active),,0.414 µM (active),1.32 µM (active),
Cc1c(NC(=O)OC[C@@H]2COCCN2)cn2ncnc(Nc3ccc4c(cnn4Cc4cccc(F)c4)c3)c12,0.187 µM (active),inactive,,inactive,18.5 µM (active),,26.1 µM (active),,,20.8 µM (active)
CS(=O)(=O)N1CCN(Cc2cc3nc(-c4cccc5[nH]ncc45)nc(N4CCOCC4)c3s2)CC1,0.0935 µM (active),inactive,,8.51 µM (active),3.39 µM (active),1.7 µM (active),,1.91 µM (active),,
CNc1nccc(-c2cccnc2Oc2cc(C(=O)Nc3cccc(C(F)(F)F)c3)ccc2C)n1,4.69 µM (active),,,,,,,,inactive,
c1cc(-c2cnn3cc(-c4ccc(OCCN5CCCCC5)cc4)cnc23)ccn1,18.7 µM (active),,9.35 µM (active),,,,,,18.7 µM (active),
